# Source: the supplement of paper PMC8387472
# Counter-ions that a name gives are not always drawn. ± gives the standard deviation of the averaged measurements.
# Columns and labels:
# [1] = system: mESC LDLR-Dup GFP reporter (SpCas9 MH-deletion repair); assay: fraction of GFP+ cells relative to DMSO control (fold change); higher = more MH-deletion repair to in-frame LDLR (or more editing); conditions: 2 µM; 7 days post-transfection
# [2] = system: 24.0 GACCACAGCCCCCAGCAGGGGAGGCCCCCAGCAGGGGAGGCCCACACCTGCCCCAGCACCT; assay: fraction of edited reads among all mapped reads; higher = more Cas9 editing; conditions: mESC; 2uM; 72 h treatment, harvest day 5
# [3] = system: 6.0 (DMSO control at this site: 1-bp insertion 0.296, MH deletion 0.491, edited 0.076) ACGATTGGCCCCCACAAAGCGGACCAGCCAGCGTGCTAGGGAATAAGGCCAACTTGCACCC; assay: as above; conditions: mESC; 2uM; 72 h treatment, harvest day 5
# [4] = system: 24.0 GACCACAGCCCCCAGCAGGGGAGGCCCCCAGCAGGGGAGGCCCACACCTGCCCCAGCACCT; assay: fraction of microhomology deletions among edited reads; higher = more MH deletions; conditions: mESC; 2uM; 72 h treatment, harvest day 5
# [5] = system: 6.0 (DMSO control at this site: 1-bp insertion 0.296, MH deletion 0.491, edited 0.076) ACGATTGGCCCCCACAAAGCGGACCAGCCAGCGTGCTAGGGAATAAGGCCAACTTGCACCC; assay: as above; conditions: mESC; 2uM; 72 h treatment, harvest day 5
# [6] = system: 24.0 GACCACAGCCCCCAGCAGGGGAGGCCCCCAGCAGGGGAGGCCCACACCTGCCCCAGCACCT; assay: fraction of 1-bp insertions among edited reads; higher = more 1-bp insertion outcomes; conditions: mESC; 2uM; 72 h treatment, harvest day 5
# [7] = system: 6.0 (DMSO control at this site: 1-bp insertion 0.296, MH deletion 0.491, edited 0.076) ACGATTGGCCCCCACAAAGCGGACCAGCCAGCGTGCTAGGGAATAAGGCCAACTTGCACCC; assay: as above; conditions: mESC; 2uM; 72 h treatment, harvest day 5
smiles,measurement,setting,value
CCC[C@H](NC(=O)/C(C#N)=C/c1cccc(Br)n1)c1ccccc1 [Degrasyn (WP1130)],fraction of GFP+ cells,[1],0.638 ± 0.12
CCCCOc1c(C(=O)c2c(F)cc(C)cc2F)c[nH]c2nncc1-2,fraction of edited reads among all mapped reads,[2],0.0449
same,fraction of edited reads among all mapped reads,[3],0.0886
same,fraction of microhomology deletions among edited reads,[4],0.705
same,fraction of microhomology deletions among edited reads,[5],0.523
same,fraction of 1-bp insertions among edited reads,[6],0.0164
same,fraction of 1-bp insertions among edited reads,[7],0.258
same,fraction of GFP+ cells,[1],1.7 ± 0.11
CN1CCCC(n2nc(Cc3ccc(Cl)cc3)c3ccccc3c2=O)CC1 (configuration not stated) [Azelastine HCl],fraction of GFP+ cells,[1],0.868 ± 0.11
CC(C)(C#N)c1ccc(N2C(=O)OCc3cnc4ccc(-c5cnc6ccccc6c5)cc4c32)cc1,fraction of edited reads among all mapped reads,[3],0.0904
same,fraction of microhomology deletions among edited reads,[5],0.53
same,fraction of 1-bp insertions among edited reads,[7],0.267
same,fraction of GFP+ cells,[1],1.01 ± 0.45
O=c1c(-c2ccc(O)cc2)coc2cc(O)cc(O)c12 [Genistein],fraction of edited reads among all mapped reads,[3],0.113
same,fraction of microhomology deletions among edited reads,[5],0.529
same,fraction of 1-bp insertions among edited reads,[7],0.253
same,fraction of GFP+ cells,[1],1.07 ± 0.17
Nc1nc2[nH]cc(CCc3ccc(C(=O)N[C@@H](CCC(=O)O)C(=O)O)cc3)c2c(=O)[nH]1 [Pemetrexed],fraction of edited reads among all mapped reads,[3],0.0705
same,fraction of microhomology deletions among edited reads,[5],0.608
same,fraction of 1-bp insertions among edited reads,[7],0.152
same,fraction of GFP+ cells,[1],1.53 ± 0.08
C=C1C(=O)O[C@@H]2/C=C(\C)CC/C=C(\C)CC[C@@H]12 [Costunolide],fraction of GFP+ cells,[1],1.22 ± 0.2
O=C1C[C@@H](c2ccc(O)cc2)Oc2cc(O)cc(O)c21 [Naringenin],fraction of GFP+ cells,[1],0.997 ± 0.18
Nc1cc(F)ccc1NC(=O)c1ccc(CNC(=O)/C=C/c2cccnc2)cc1 [Tucidinostat (Chidamide)],fraction of edited reads among all mapped reads,[2],0.0463
same,fraction of edited reads among all mapped reads,[3],0.0652
same,fraction of microhomology deletions among edited reads,[4],0.571
same,fraction of microhomology deletions among edited reads,[5],0.502
same,fraction of 1-bp insertions among edited reads,[6],0.103
same,fraction of 1-bp insertions among edited reads,[7],0.272
CCc1c(Cl)c(O)c(Cl)c(O)c1C(=O)O[C@H]1[C@H](O)[C@H](OC)[C@H](OC/C2=C\C=C\C[C@H](O)/C(C)=C/[C@H](CC)[C@@H](O[C@@H]3OC(C)(C)[C@@H](OC(=O)C(C)C)[C@H](O)[C@@H]3O)/C(C)=C/C(C)=C/C[C@@H]([C@@H](C)O)OC2=O)O[C@@H]1C [Fidaxomicin],fraction of GFP+ cells,[1],2.81 ± 0.44
Cc1cc(N2C[C@@H](C)N[C@@H](C)C2)ncc1-c1ccc(-c2nc3c(ccn3C)c(=O)[nH]2)cc1,fraction of GFP+ cells,[1],0.927 ± 0.33
S=P(N1CC1)(N1CC1)N1CC1 [Thiotepa],fraction of GFP+ cells,[1],0.905 ± 0.27
